The nature of assay [1]: BSK_3C_TissueFactor: BioMAP Diversity Plus: 3C Assay for Tissue Factor Biomarker Activity (AID 2282997). The note with it: BioMAP 3C HUVEC, tissue factor biomarker readout; actives raise or lower the signal. The procedure, abridged: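 Dosing of human umbilical vein endothelial cells preceded a 24 h incubation. Tissue Factor was then read by ELISA, with increases and decreases both scored relative to DMSO controls.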

Assay [2] is described as follows: BSK_3C_uPAR: BioMAP Diversity Plus: 3C Assay for Urokinase-type plasminogen activator receptor (uPAR) Biomarker Activity (AID 2282998). The note with it: BioMAP 3C HUVEC, uPAR biomarker ELISA; actives raise or lower the signal. The method in brief:
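Dose primary human umbilical vein endothelial cells, incubate 24 h, measure cell-surface uPAR by ELISA, then fit the signal in both directions against the DMSO negative control.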
(In general: ELISA stands for enzyme-linked immunosorbent assay.)

Assay [3] is described as follows: BSK_3C_VCAM1: BioMAP Diversity Plus: 3C Assay for Vascular cell adhesion molecule 1 (VCAM1) Biomarker Activity (AID 2282999). The note with it: BioMAP 3C HUVEC, VCAM1 ELISA, cytokine-stimulated; actives raise or lower the signal. The method in brief: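 Endothelial cells from human umbilical vein are treated with test chemical. At 24 h, VCAM-1 is measured by ELISA, and responses in either direction are fitted relative to DMSO.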

Assay [4] can be described thus: BSK_4H_Eotaxin3: BioMAP Diversity Plus: 4H Assay for Eotaxin 3 Biomarker Activity (AID 2283000).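 Note: CCL26 protein level quantified by ELISA in parallel with SRB cytotoxicity check.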 The note with it: primary human endothelial cells (HUVEC); actives raise or lower the signal. The procedure, abridged:
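Human umbilical vein endothelial cells (BSK_4H system) dosed with test chemical; Eotaxin-3 (CCL26) measured by ELISA 24 h after dosing. Bidirectional curve fitting relative to DMSO negative control as baseline.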

Read-out in assay [5]: Intercellular Adhesion Molecule 1 (ICAM1), ICAM1 (gene 3383)
Put plainly: BSK_3C_ICAM1: BioMAP Diversity Plus: 3C Assay for Intercellular Adhesion Molecule 1 (ICAM1) Biomarker Activity (AID 2283003). The note with it: primary human endothelial cells (HUVEC); actives raise or lower the signal. The method in brief:
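HUVEC primary cells stimulated under 3C conditions; ICAM1 measured by ELISA 24 h after compound dosing. Curves fitted bidirectionally against the DMSO baseline. Overt cytotoxicity checked by SRB staining of parallel cultures.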

Read-out in assay [6]: E-selectin (Homo sapiens) (UniProt P16581)
Put plainly: BSK_3C_Eselectin: BioMAP Diversity Plus: 3C Assay for Eselectin Biomarker Activity (AID 2283015). The note with it: primary human endothelial cells (HUVEC); actives raise or lower the signal. The method in brief: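 E-selectin ELISA readout, fitted bidirectionally relative to DMSO, taken 24 h post-dosing in HUVEC cultures of the 3C system. Overt cytotoxicity tracked with sulforhodamine B staining of parallel wells.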

Read-out in assay [7]: Interleukin-1 alpha (IL1a), IL1A (gene 3552)
Description: BSK_BE3C_IL1a: BioMAP Diversity Plus: BE3C Assay for Interleukin-1 alpha (IL1a) Biomarker Activity (AID 2283016). The note with it: primary human bronchial epithelial cells; actives raise or lower the signal. The method in brief: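 Human primary bronchial epithelial cells, 24 h chemical exposure; IL-1a quantified by ELISA, fitted bidirectionally against DMSO. Cytotoxicity assessed in parallel by SRB total-protein staining at the time of measurement.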

Read-out in assay [8]: Monocyte Chemoattractant Protein-1 (MCP1), CCL2 (gene 6347)
Put plainly: BSK_3C_MCP1: BioMAP Diversity Plus: 3C Assay for Monocyte Chemoattractant Protein-1 (MCP1) Biomarker Activity (AID 2283017). The note with it: primary human endothelial cells (HUVEC); actives raise or lower the signal. The method in brief: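 MCP-1 was measured by ELISA 24 h after dosing in primary HUVEC 3C cultures and fitted in both directions relative to DMSO; cytotoxicity was checked by SRB total-protein staining in parallel wells.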

Read-out in assay [9]: Monocyte Chemoattractant Protein-1 (MCP1), CCL2 (gene 6347)
Put plainly: BSK_4H_MCP1: BioMAP Diversity Plus: 4H Assay for Monocyte Chemoattractant Protein-1 (MCP1) Biomarker Activity (AID 2283018). The note with it: primary human endothelial cells (HUVEC); actives raise or lower the signal. The method in brief: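 Human umbilical vein endothelial cells (4H system) exposed to chemicals for 24 h in 96-well format. MCP-1 measured by ELISA; bidirectional fitting against DMSO, with SRB total-protein staining in parallel cultures for cytotoxicity.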

Read-out in assay [10]: Interleukin-8 (IL8), CXCL8 (gene 3576)
Put plainly: BSK_3C_IL8: BioMAP Diversity Plus: 3C Assay for Interleukin-8 (IL8) Biomarker Activity (AID 2283020). The note with it: primary human endothelial cells (HUVEC); actives raise or lower the signal. The procedure, abridged: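 Primary human umbilical vein endothelial cells were dosed for 24 h. IL-8 was quantified by ELISA and fitted bidirectionally against DMSO. Cytotoxicity was assessed in parallel cultures by SRB staining at 560 nm.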

Read-out in assay [11]: Monokine induced gamma interferon (MIG), CXCL9 (gene 4283)
Description: BSK_3C_MIG: BioMAP Diversity Plus: 3C Assay for Monokine induced gamma interferon (MIG) Biomarker Activity (AID 2283021). The following applies: primary human endothelial cells (HUVEC); actives raise or lower the signal. The method in brief:
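HUVEC primary endothelial cultures dosed with chemical; MIG quantified by ELISA at 24 h. Data fitted bidirectionally against DMSO control, with parallel SRB total-protein staining for cytotoxicity.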

A short description of assay [12]: BSK_3C_SRB: Viability Assessment in the BioMAP Diversity Plus: 3C Assay (AID 2283023).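 Note: fitted both ways against DMSO so a hit may be signal rise or drop.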 The note with it: primary human endothelial cells (HUVEC). The method in brief:
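Cytotoxicity readout in parallel HUVEC 3C cultures: after 24 h compound exposure, cells fixed with 10% TCA, stained with 0.1% SRB and read at 560 nm. Gain or loss relative to DMSO fitted.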

A short description of assay [13]: BSK_4H_SRB: Viability Assessment in the BioMAP Diversity Plus: 4H Assay (AID 2283027).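 Note: cells exposed to compound for 24 h before staining.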 The following applies: primary human endothelial cells (HUVEC). The method in brief:
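Absorbance at 560 nm of SRB-stained total protein served as the viability read-out in confluent primary human umbilical vein endothelium 24 h after chemical treatment. Curves were fitted bidirectionally against DMSO as negative control.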

A short description of assay [14]: BSK_BE3C_SRB: Viability Assessment in the BioMAP Diversity Plus: BE3C Assay (AID 2283028). The note with it: primary human bronchial epithelial cells. The procedure, abridged:
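Cytotoxicity read-out: SRB (0.1%) staining of TCA-fixed (10%) human lung bronchial epithelial cells, absorbance 560 nm, 24 h post-dosing. Curves fitted both directions relative to DMSO.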

Read-out in assay [15]: Thrombomodulin, THBD (gene 7056)
Description: BSK_3C_Thrombomodulin: BioMAP Diversity Plus: 3C Assay for Thrombomodulin Biomarker Activity (AID 2283029). The note with it: primary human endothelial cells (HUVEC); actives raise or lower the signal. The method in brief: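 Human umbilical vein endothelial cells were exposed to chemicals for 24 h; cell-surface thrombomodulin quantified by ELISA, with bidirectional fitting against DMSO baseline.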

Read-out in assay [16]: Monokine induced gamma interferon (MIG), CXCL9 (gene 4283)
Description: BSK_hDFCGF_MIG: BioMAP Diversity Plus: hDFCGF Assay for Monokine induced gamma interferon (MIG) Biomarker Activity (AID 2283063). The note with it: primary human foreskin fibroblasts; actives raise or lower the signal. The method in brief:
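Human primary foreskin fibroblasts in the hDFCGF system, exposed to test chemical for 24 h; MIG measured by ELISA. Bidirectional curve fitting against DMSO negative control as activity baseline.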

Read-out in assay [17]: Matrix Metallopeptidase 1 (MMP1), MMP1 (gene 4312)
Put plainly: BSK_hDFCGF_MMP1: BioMAP Diversity Plus: hDFCGF Assay for Matrix Metallopeptidase 1 (MMP1) Biomarker Activity (AID 2283064). The note with it: primary human foreskin fibroblasts; actives raise or lower the signal. The procedure, abridged:
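hDFCGF primary fibroblasts (human foreskin); chemical added; 24 h; MMP1 by ELISA; bidirectional fit vs DMSO.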

Read-out in assay [18]: E-selectin (Homo sapiens) (UniProt P16581)
Put plainly: BSK_SAg_Eselectin: BioMAP Diversity Plus: SAg Assay for Eselectin Biomarker Activity (AID 2283091). The following applies: primary human HUVEC with PBMC; actives raise or lower the signal. The procedure, abridged: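 Cell-surface E-selectin is read by ELISA at 24 h in the SAg co-culture of HUVEC and PBMC. Curves are fitted in both directions relative to DMSO. Parallel SRB total-protein staining tracks overt toxicity.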

The nature of assay [19]: BSK_SAg_PBMCCytotoxicity: PBMC Cytotoxicity Assessment in the BioMAP Diversity Plus: SAg Assay (AID 2283093).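 For AC50: PBMC superantigen activated with SEB plus TSST-1 one hour after compound addition.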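 Note: PBMC viability measured as Alamar Blue reduction fluorescence at 546/580 nm; fitted both ways against DMSO so a hit may be loss or gain of signal.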 The following applies: primary human HUVEC with PBMC. The procedure, abridged:
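Compound added to 75,000 PBMC/well for 1 h; SEB and TSST-1 then added at 20 ng/mL final each; 90 h incubation; Alamar Blue 6 h; read 546/580 nm ex/em. Activity fitted bidirectionally relative to DMSO baseline.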

Read-out in assay [20]: Interleukin-8 (IL8), CXCL8 (gene 3576)
Description: BSK_SAg_IL8: BioMAP Diversity Plus: SAg Assay for Interleukin-8 (IL8) Biomarker Activity (AID 2283094). The note with it: primary human HUVEC with PBMC; actives raise or lower the signal. The procedure, abridged: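 Human umbilical vein endothelial cells co-cultured with PBMC, stimulated with superantigen; IL-8 measured by ELISA 24 h after chemical dosing. Bidirectional fitting versus DMSO; SRB staining in parallel cultures tracks cytotoxicity.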

The source holds several records for some structures; these can differ, active in one and inactive in another. Activity calls are given as the source filed them. Rule for the calls: active = hit-call score of the fitted dose curve at least 0.9, where 1 is the maximum; inactive = score below 0.9.

As a reminder, the AC50 is the concentration at which the activity in the assay is half-maximal.

Chain of E-selectin (Homo sapiens) (P16581 whole entry, looked up): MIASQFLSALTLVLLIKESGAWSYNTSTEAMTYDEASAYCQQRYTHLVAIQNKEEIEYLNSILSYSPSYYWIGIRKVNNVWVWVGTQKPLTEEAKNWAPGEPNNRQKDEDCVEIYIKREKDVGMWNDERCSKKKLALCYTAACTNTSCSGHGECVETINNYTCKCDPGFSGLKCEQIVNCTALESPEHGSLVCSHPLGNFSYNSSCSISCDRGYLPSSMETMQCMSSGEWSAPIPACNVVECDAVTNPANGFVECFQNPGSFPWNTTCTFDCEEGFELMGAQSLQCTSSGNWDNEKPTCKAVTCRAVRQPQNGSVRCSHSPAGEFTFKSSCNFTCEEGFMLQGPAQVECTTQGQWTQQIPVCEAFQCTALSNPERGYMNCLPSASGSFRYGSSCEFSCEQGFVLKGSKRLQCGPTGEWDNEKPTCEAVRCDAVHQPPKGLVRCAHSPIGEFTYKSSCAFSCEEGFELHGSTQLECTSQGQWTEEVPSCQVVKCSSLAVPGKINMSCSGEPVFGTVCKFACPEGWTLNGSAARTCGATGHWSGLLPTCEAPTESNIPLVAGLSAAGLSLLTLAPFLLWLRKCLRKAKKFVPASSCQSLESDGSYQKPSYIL

Take `CCCCCCC(O)CCCCCCCCCCC(=O)OC` (stereo not given): the outcome in assay [1], in [2], in [3], in [4], in assay [5] and in assay [6] was inactive. The result in assay [7], in assay [8], in [10], in [11], in assay [12] and in assay [13] was inactive. Besides, the result in assay [14], in assay [15], in assay [16], in assay [17], in assay [18] and in assay [19] was inactive. In addition, in [20], the result was inactive. In addition, the AC50 in assay [9] is 8.39 µM (active).
On to `CCC(C)=NO`, for which the outcome in assay [1], in [2], in [3], in assay [4], in assay [5] and in assay [6] was inactive. Further, the result in assay [7], in [8], in assay [9], in assay [10], in assay [11] and in assay [12] was inactive. Besides, the result in assay [13], in assay [14], in assay [15], in assay [16], in [17] and in [18] was inactive. In addition, the outcome in [19] and in [20] was inactive.
Regarding `CN(C)Cc1cc(C(C)(C)C)c(O)c(C(C)(C)C)c1`, the result in assay [1], in assay [2], in [3], in assay [4], in [5] and in assay [6] was inactive. Moreover, the result in assay [7], in assay [8], in [9], in assay [10], in assay [11] and in [12] was inactive. Besides, the outcome in assay [13], in assay [14], in assay [15], in assay [16], in [17] and in assay [18] was inactive. In addition, the outcome in [19] and in assay [20] was inactive. Besides, the concentration at half-maximal activity (AC50) was 20 µM (active) in assay [16]; 20 µM (active) in assay [17]; 20 µM (active) in assay [18]; 28.7 µM (active) in assay [19]; 20 µM (active) in assay [20].
Turning to `O=C(C(=O)c1ccccc1)c1ccccc1`, the outcome in assay [1], in [2], in [3], in assay [4], in assay [5] and in assay [6] was inactive. For the same molecule, the outcome in assay [7], in assay [8], in assay [9], in assay [10], in [11] and in assay [13] was inactive. Besides, the result in [14], in assay [15], in assay [16], in assay [17], in [18] and in assay [19] was inactive. Besides, the outcome in assay [20] was inactive. Besides, the AC50 in assay [12] was 0.194 µM (active).

For the origin of these results see PubChem BioAssay (EPA / NIEHS).
